Data reported in PMC7862700, “An all-to-all approach to the identification of sequence-specific readers for epigenetic DNA modifications on cytosine”.

How the values were obtained:
Assay in all cases: DAPPL (digital affinity profiling via proximity ligation, sequencing); 10 mM Tris-HCl pH 7.5, 50 mM NaCl, 1 mM DTT, 4% glycerol, room temperature, 30 min; GST-TFs on glutathione beads, 16-mer random dsDNA library, 0.1% formaldehyde crosslink after washing; high values mean tight binding
Settings in all cases: protein: recombinant; tags: N-terminal GST; dsDNA, one strand shown
ERF = biological target: T1, ERF (Homo sapiens, UniProt P50548 1-548)
T1 sequence: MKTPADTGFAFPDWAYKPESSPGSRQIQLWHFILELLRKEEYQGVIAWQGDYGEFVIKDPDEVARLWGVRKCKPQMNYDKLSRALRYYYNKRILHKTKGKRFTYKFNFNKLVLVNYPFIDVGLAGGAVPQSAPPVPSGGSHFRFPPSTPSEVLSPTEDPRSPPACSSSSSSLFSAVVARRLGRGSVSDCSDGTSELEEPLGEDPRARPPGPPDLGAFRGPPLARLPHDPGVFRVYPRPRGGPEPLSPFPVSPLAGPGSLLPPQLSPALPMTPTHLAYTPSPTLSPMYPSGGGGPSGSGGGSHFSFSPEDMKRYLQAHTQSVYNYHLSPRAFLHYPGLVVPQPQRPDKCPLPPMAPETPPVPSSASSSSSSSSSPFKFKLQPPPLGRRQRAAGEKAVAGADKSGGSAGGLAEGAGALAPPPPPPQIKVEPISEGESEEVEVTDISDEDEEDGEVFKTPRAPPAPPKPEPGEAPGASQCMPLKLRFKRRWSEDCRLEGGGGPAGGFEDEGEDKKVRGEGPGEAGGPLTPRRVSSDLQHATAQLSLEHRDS
Procedure, shortened: (§1)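 Binding signal is given per hexamer as its read frequency for a factor divided by its frequency in the tag-only sample. GST-fused human transcription factors were expressed in yeast, captured on glutathione beads, barcoded with DNA and pooled with that sample, then incubated with 200 nmole of a 16-mer random double-stranded DNA library in Tris/NaCl/DTT/glycerol buffer for 30 min at room temperature. The pools were then washed, crosslinked, proximity-ligated, amplified by PCR and sequenced on an Illumina NextSeq500.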

ETV3L = biological target: T2, ETV3L (Homo sapiens, UniProt Q6ZN32 1-361)
T2 sequence: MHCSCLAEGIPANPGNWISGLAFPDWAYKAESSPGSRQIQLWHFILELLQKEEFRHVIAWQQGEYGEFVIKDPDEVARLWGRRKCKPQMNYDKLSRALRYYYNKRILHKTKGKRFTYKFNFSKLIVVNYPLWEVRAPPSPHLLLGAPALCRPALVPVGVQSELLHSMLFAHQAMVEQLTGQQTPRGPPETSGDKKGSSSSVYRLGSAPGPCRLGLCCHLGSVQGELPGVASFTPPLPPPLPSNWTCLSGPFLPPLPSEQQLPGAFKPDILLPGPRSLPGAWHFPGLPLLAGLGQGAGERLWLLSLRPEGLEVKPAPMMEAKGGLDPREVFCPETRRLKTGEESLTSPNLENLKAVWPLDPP
Procedure, shortened: as §1

ETS2 = biological target: T3, ETS2 (Homo sapiens, UniProt P15036 1-469)
T3 sequence: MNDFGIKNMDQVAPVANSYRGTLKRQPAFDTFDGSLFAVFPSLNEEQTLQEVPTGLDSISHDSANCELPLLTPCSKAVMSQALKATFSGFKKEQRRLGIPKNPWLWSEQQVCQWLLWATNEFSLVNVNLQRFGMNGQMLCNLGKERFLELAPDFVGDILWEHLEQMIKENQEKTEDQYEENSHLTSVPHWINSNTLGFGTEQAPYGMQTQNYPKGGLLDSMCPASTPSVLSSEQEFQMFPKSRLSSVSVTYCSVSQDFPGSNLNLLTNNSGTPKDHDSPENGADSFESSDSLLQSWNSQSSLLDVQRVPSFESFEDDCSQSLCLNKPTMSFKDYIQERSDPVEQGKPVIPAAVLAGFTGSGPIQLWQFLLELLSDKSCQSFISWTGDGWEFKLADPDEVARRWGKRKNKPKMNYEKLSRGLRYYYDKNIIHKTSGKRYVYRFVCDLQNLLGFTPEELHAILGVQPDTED
Procedure, shortened: as §1

SPDEF = biological target: T4, SPDEF (Homo sapiens, UniProt O95238 1-335)
T4 sequence: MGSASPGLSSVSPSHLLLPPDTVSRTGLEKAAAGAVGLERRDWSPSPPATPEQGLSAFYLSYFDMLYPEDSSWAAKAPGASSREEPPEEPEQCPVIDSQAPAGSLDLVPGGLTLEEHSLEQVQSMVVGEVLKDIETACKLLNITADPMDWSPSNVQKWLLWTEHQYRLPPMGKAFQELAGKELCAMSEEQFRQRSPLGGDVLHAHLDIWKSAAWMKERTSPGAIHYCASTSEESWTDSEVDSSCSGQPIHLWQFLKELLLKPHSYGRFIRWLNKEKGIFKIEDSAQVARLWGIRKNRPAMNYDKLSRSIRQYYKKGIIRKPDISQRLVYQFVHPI
Procedure, shortened: as §1

ETV7 = biological target: T5, ETV7 (Homo sapiens, UniProt Q9Y603 1-341)
T5 sequence: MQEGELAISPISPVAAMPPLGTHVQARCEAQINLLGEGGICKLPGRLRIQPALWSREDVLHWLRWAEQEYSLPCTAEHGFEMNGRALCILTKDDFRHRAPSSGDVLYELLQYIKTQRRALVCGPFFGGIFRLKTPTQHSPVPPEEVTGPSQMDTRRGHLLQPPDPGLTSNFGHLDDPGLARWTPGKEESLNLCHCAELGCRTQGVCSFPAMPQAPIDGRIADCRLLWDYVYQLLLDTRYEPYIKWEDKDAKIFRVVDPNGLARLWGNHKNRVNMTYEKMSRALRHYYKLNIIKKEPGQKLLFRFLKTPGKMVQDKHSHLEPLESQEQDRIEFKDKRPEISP
Procedure, shortened: as §1

ELF5 = biological target: T6, ELF5 (Homo sapiens, UniProt Q9UKW6-2 1-255)
T6 sequence: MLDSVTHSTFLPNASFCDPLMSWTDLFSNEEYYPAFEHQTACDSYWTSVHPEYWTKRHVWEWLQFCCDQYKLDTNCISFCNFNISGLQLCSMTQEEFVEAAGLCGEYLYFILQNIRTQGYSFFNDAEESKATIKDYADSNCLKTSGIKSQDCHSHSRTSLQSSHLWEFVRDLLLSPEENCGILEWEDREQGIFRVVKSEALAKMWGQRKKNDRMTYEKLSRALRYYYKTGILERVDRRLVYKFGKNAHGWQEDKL
Procedure, shortened: as §1

ETV3 = biological target: T7, ETV3 (Homo sapiens, UniProt P41162-2 1-143)
T7 sequence: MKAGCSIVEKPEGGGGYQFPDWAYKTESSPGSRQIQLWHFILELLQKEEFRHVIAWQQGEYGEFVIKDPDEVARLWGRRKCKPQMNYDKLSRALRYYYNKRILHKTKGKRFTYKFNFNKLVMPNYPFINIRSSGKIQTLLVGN
Procedure, shortened: as §1

ETV6 = ETV6 (Homo sapiens, UniProt P41212 1-452)
ETV6, sequence (P41212 whole entry): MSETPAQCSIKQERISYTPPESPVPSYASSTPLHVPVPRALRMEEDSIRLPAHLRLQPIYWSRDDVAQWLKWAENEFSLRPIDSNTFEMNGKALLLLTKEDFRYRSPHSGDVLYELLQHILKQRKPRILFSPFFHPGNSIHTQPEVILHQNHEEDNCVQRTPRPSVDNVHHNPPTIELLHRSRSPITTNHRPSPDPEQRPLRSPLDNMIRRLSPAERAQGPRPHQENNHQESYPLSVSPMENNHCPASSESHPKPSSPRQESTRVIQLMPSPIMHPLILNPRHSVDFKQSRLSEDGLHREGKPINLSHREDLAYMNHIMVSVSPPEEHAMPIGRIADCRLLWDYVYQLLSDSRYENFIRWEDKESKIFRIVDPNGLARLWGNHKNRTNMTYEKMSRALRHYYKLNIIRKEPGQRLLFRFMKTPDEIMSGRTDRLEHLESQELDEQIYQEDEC
Procedure, shortened: as §1

Sequence | binding signal (ERF) | binding signal (ETV3L) | binding signal (ETS2) | binding signal (SPDEF) | binding signal (ETV7) | binding signal (ELF5) | binding signal (ETV3) | binding signal (ETV6)
CCCCGA | 1.15 fold enrichment (6-mer frequency, TF over GST control) | 1.23 fold enrichment (6-mer frequency, TF over GST control) | 1.07 fold enrichment (6-mer frequency, TF over GST control) | 1.05 fold enrichment (6-mer frequency, TF over GST control) | 1.06 fold enrichment (6-mer frequency, TF over GST control) | 1.13 fold enrichment (6-mer frequency, TF over GST control) | 1.05 fold enrichment (6-mer frequency, TF over GST control) | 1.11 fold enrichment (6-mer frequency, TF over GST control)
TCCGCG | 1.22 fold enrichment (6-mer frequency, TF over GST control) | 1.29 fold enrichment (6-mer frequency, TF over GST control) | 1.36 fold enrichment (6-mer frequency, TF over GST control) | 1.4 fold enrichment (6-mer frequency, TF over GST control) | 1.31 fold enrichment (6-mer frequency, TF over GST control) | 1.55 fold enrichment (6-mer frequency, TF over GST control) | 1.37 fold enrichment (6-mer frequency, TF over GST control) | 1.25 fold enrichment (6-mer frequency, TF over GST control)
CTGCCA | 1.18 fold enrichment (6-mer frequency, TF over GST control) | 1.25 fold enrichment (6-mer frequency, TF over GST control) | 1.18 fold enrichment (6-mer frequency, TF over GST control) | 1.15 fold enrichment (6-mer frequency, TF over GST control) | 1.08 fold enrichment (6-mer frequency, TF over GST control) | 1.2 fold enrichment (6-mer frequency, TF over GST control) | 1.09 fold enrichment (6-mer frequency, TF over GST control) | 1.14 fold enrichment (6-mer frequency, TF over GST control)
TGCCCC | 1.15 fold enrichment (6-mer frequency, TF over GST control) | 1.28 fold enrichment (6-mer frequency, TF over GST control) | 1.12 fold enrichment (6-mer frequency, TF over GST control) | 1.21 fold enrichment (6-mer frequency, TF over GST control) | 1.18 fold enrichment (6-mer frequency, TF over GST control) | 1.18 fold enrichment (6-mer frequency, TF over GST control) | 1.3 fold enrichment (6-mer frequency, TF over GST control) | 1.24 fold enrichment (6-mer frequency, TF over GST control)
TATAGC | 1.24 fold enrichment (6-mer frequency, TF over GST control) | 1.25 fold enrichment (6-mer frequency, TF over GST control) | 1.18 fold enrichment (6-mer frequency, TF over GST control) | 1.18 fold enrichment (6-mer frequency, TF over GST control) | 1.19 fold enrichment (6-mer frequency, TF over GST control) | 1.13 fold enrichment (6-mer frequency, TF over GST control) | 1.2 fold enrichment (6-mer frequency, TF over GST control) | 1.15 fold enrichment (6-mer frequency, TF over GST control)
TCGCAA | 1.27 fold enrichment (6-mer frequency, TF over GST control) | 1.1 fold enrichment (6-mer frequency, TF over GST control) | 1.05 fold enrichment (6-mer frequency, TF over GST control) | 1.09 fold enrichment (6-mer frequency, TF over GST control) | 1.01 fold enrichment (6-mer frequency, TF over GST control) | 1.06 fold enrichment (6-mer frequency, TF over GST control) | 1.13 fold enrichment (6-mer frequency, TF over GST control) | 1.09 fold enrichment (6-mer frequency, TF over GST control)
CGGAAG | 2.46 fold enrichment (6-mer frequency, TF over GST control) | 2.71 fold enrichment (6-mer frequency, TF over GST control) | 3.01 fold enrichment (6-mer frequency, TF over GST control) | 3.02 fold enrichment (6-mer frequency, TF over GST control) | 2.8 fold enrichment (6-mer frequency, TF over GST control) | 3.37 fold enrichment (6-mer frequency, TF over GST control) | 3.28 fold enrichment (6-mer frequency, TF over GST control) | 3.4 fold enrichment (6-mer frequency, TF over GST control)
TATGTG | 1.07 fold enrichment (6-mer frequency, TF over GST control) | 1.02 fold enrichment (6-mer frequency, TF over GST control) | 1.07 fold enrichment (6-mer frequency, TF over GST control) | 1.09 fold enrichment (6-mer frequency, TF over GST control) | 1.04 fold enrichment (6-mer frequency, TF over GST control) | 1.01 fold enrichment (6-mer frequency, TF over GST control) | 1.09 fold enrichment (6-mer frequency, TF over GST control) | 1.07 fold enrichment (6-mer frequency, TF over GST control)
ACTTGT | 1.28 fold enrichment (6-mer frequency, TF over GST control) | 1.23 fold enrichment (6-mer frequency, TF over GST control) | 1.36 fold enrichment (6-mer frequency, TF over GST control) | 1.22 fold enrichment (6-mer frequency, TF over GST control) | 1.2 fold enrichment (6-mer frequency, TF over GST control) | 1.28 fold enrichment (6-mer frequency, TF over GST control) | 1.36 fold enrichment (6-mer frequency, TF over GST control) | 1.32 fold enrichment (6-mer frequency, TF over GST control)
AAGGAA | 1.23 fold enrichment (6-mer frequency, TF over GST control) | 1.3 fold enrichment (6-mer frequency, TF over GST control) | 1.34 fold enrichment (6-mer frequency, TF over GST control) | 1.22 fold enrichment (6-mer frequency, TF over GST control) | 1.28 fold enrichment (6-mer frequency, TF over GST control) | 2.15 fold enrichment (6-mer frequency, TF over GST control) | 1.37 fold enrichment (6-mer frequency, TF over GST control) | 1.41 fold enrichment (6-mer frequency, TF over GST control)
TCACCC | 1.2 fold enrichment (6-mer frequency, TF over GST control) | 1.16 fold enrichment (6-mer frequency, TF over GST control) | 1.13 fold enrichment (6-mer frequency, TF over GST control) | 1.23 fold enrichment (6-mer frequency, TF over GST control) | 1.04 fold enrichment (6-mer frequency, TF over GST control) | 1.07 fold enrichment (6-mer frequency, TF over GST control) | 1.14 fold enrichment (6-mer frequency, TF over GST control) | 1.05 fold enrichment (6-mer frequency, TF over GST control)
GACATT | 1.22 fold enrichment (6-mer frequency, TF over GST control) | 1.17 fold enrichment (6-mer frequency, TF over GST control) | 1.11 fold enrichment (6-mer frequency, TF over GST control) | 1.13 fold enrichment (6-mer frequency, TF over GST control) | 1.07 fold enrichment (6-mer frequency, TF over GST control) | 1.17 fold enrichment (6-mer frequency, TF over GST control) | 1.21 fold enrichment (6-mer frequency, TF over GST control) | 1.26 fold enrichment (6-mer frequency, TF over GST control)
CAGGAA | 1.42 fold enrichment (6-mer frequency, TF over GST control) | 1.53 fold enrichment (6-mer frequency, TF over GST control) | 1.75 fold enrichment (6-mer frequency, TF over GST control) | 1.53 fold enrichment (6-mer frequency, TF over GST control) | 1.52 fold enrichment (6-mer frequency, TF over GST control) | 2.12 fold enrichment (6-mer frequency, TF over GST control) | 1.72 fold enrichment (6-mer frequency, TF over GST control) | 1.83 fold enrichment (6-mer frequency, TF over GST control)
CCCTTT | 1.42 fold enrichment (6-mer frequency, TF over GST control) | 1.51 fold enrichment (6-mer frequency, TF over GST control) | 1.37 fold enrichment (6-mer frequency, TF over GST control) | 1.51 fold enrichment (6-mer frequency, TF over GST control) | 1.34 fold enrichment (6-mer frequency, TF over GST control) | 1.52 fold enrichment (6-mer frequency, TF over GST control) | 1.36 fold enrichment (6-mer frequency, TF over GST control) | 1.4 fold enrichment (6-mer frequency, TF over GST control)
